Screening results from PubChem.
Pf growth 96h – P. falciparum growth inhibition at 96 hours. P. falciparum luciferase reporter growth, 96 h. Potency, µM (titrated, usually from 28.7 µM), without a hit: top-dose activity change, negative = inhibition, usual class: inhibitors. hit rate 6.9% among 320,000. AID 504834; also: potency is read from the fitted curve at half-maximal effect; % is scaled to controls: 0 for no effect and ±100 for the full control effect
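Parasite growth measured via integrated firefly luciferase reporter in P. falciparum. Infected erythrocytes at 2% hematocrit, 0.05% parasitemia final were treated 96 hours at 37 C under 5% CO2, and luminescence was read.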
AMA1-RON2 inh – AMA1-RON2 (P. falciparum) interaction inhibition. AlphaScreen AMA1-biotinylated RON2 peptide binding. AID 720542. hit rate 0.2% among 360,000. Potency, µM (highest dose often 58.2 µM), for the others: at the highest dose activity change, negative = inhibition, hits mostly inhibitors;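 also: potency is read from the fitted curve at half-maximal effect; 0% = vehicle wells and -100% = peptide control; nearly all actives have a fitted effect of over 45% in size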
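AMA1 (3D7) with his tag at 25 nM final met compounds first, then biotinylated RON2 peptide at 25 nM; detection used donor plus acceptor beads, 10 µg/mL apiece, read by AlphaScreen after 30 min at room temperature.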
Shiga inhibitor – blocks Shiga toxin action in Vero cells | AID 2315 | hit rate 9.2% among 290,000 | Vero cells, Shiga toxin protein synthesis inhibition reporter | inhibition, % at 38.7 µM; in the data active = inhibition mostly above about 28%, no sharp cut-off; inactive = mostly below about 43%; also: 0% is about no effect
HCV inhibitor – inhibitors of hepatitis C virus infection; Huh7.5.1 HCVcc-Cre infection, luciferase reporter, 44 h; Potency, µM (series often up to 41.8 µM), without a hit: at the top dose activity change, negative = inhibition, usual class: inhibitors; hit rate 3.4% among 340,000; also: potency is read from the fitted curve at half-maximal effect; % is scaled to controls: 0 for no effect and ±100 for the full control effect
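Cells seeded at 1,000/well and cultured 4 h, then compounds added followed by HCVcc-Cre virus (~0.5 moi). After 44 h further culture, luciferase substrate was added, plates held 15 min at room temperature, and luminescence read for 15 sec.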
Pf growth 48h – P. falciparum growth inhibition at 48 hours (one generation). P. falciparum luciferase growth in erythrocytes, 48 h. Potency, µM (series often up to 28.7 µM), without a hit: at the highest dose activity change, negative = inhibition, usual class: inhibitors. hit rate 5.9% among 310,000. AID 504832; also: potency is read from the fitted curve at half-maximal effect; % is scaled to controls: 0 for no effect and ±100 for the full control effect
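Compounds are pin-transferred into medium, infected erythrocytes (2% hematocrit, 0.1% parasitemia final) are added, and plates sit one parasite generation at 37 C in 5% CO2. Detection reagent is then added and luminescence measured.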
Cycloheximide cs – counter-screen for Shiga toxin inhibitors: cycloheximide protein synthesis inhibition. AID 2314. hit rate 12% among 300,000. cell reporter, cycloheximide protein synthesis inhibition counterscreen. max response, %; in the data active = max response mostly above about 13%, no sharp cut-off; inactive = mostly below about 14%; also: read at 38.3 µM for the half of the compounds with a filed dose; 0% is about no effect
Numbers without * were called inactive; ? = inconclusive; · = no result shown; [ ] = dose if it differs, or a comment. An excerpt weighted towards active compounds, which were near 21% of everything screened. Unless noted, calls follow the shape of the dose curve; as a rule, active = well fitted curve in the direction sought with a large enough effect; inconclusive = small, poorly fitted or top-dose-only effect, or another doubt; inactive = no such curve, though single readings can be large; an effect the other way counts as inactive or inconclusive.

SMILES | Pf growth 96h | AMA1-RON2 inh | Shiga inhibitor | HCV inhibitor | Pf growth 48h | Cycloheximide cs
Cn1c(=O)c2cc(S(=O)(=O)NC(C(=O)N3CCCCCC3)c3ccccc3)ccc2n(C)c1=O (centres undefined) | 10.4µM* | 1.4% | -12.4 | 14.3% | · | -5.4
Cn1c(SCC(=O)Nc2ccc3c(c2)OCO3)nnc1C(F)(F)F | · | -6.0% | · | -4.9% | · | ·
CCC(=O)N1CCc2cc(OC)c(OC)cc2C1COc1ccc(C(=O)OC)cc1 (centres undefined) | ? | -14.2% | -8.7 | ? | 10.4µM* | -1.2
COc1ccc2c(c1OC)CN1CCc3cc4c(cc3C1C2)OCO4 (centres undefined) | ? | -17.6% | 2.5 | -27.5% | ? | -2.4
COc1cc(C(=O)NC23CC4CC(CC(C4)C2)C3)cc(OC)c1OC | 0.0% | 13.5% | -4.5 | -8.0% | ? | -3.0
O=C(CCc1nnc(-c2ccc3c(c2)OCO3)o1)N(Cc1ccncc1)CC1CCCO1 (centres undefined) | 3.5% | -0.9% | 36.4 | -2.9% | ? | -4.3
CCCc1cc(=O)oc2cc3occ(C)c3cc12 | · | 2.2% | -15.4 | 2.24µM* | 6.5% | -1.0
COc1ccc(/C=C(\NC(=O)c2cccs2)C(=O)NC(C)(C)C)cc1OC | 0.0% | 16.3% | -7.3 | 2.4% | 19.5% | -1.1
COc1cccc(C(C(=O)NC2CCCC2)N(C(=O)c2ccco2)c2ccc(-n3cnnn3)c(C)c2)c1OC (centres undefined) | 34.3% | -4.3% | -8.9 | 0.8% | 9.28µM* | -2.7
OC(c1ccc(F)cc1)c1ncc(-c2ccc3ccccc3c2)[nH]1 (centres undefined) | · | -1.2% | · | · | · | ·
Cn1cc(CC(=O)N2CCN(c3ccc(Cl)cc3)CC2)c2ccccc21 | 11.7µM* | -27.5% | -10.5 | ? | -8.7% | -2.5
Cc1cccc(C)c1NC(=O)CN(C)C(=O)C1CC(=O)N(c2cccc3ccccc23)C1 (centres undefined) | ? | -6.0% | · | -3.6% | ? | ·
CCOC(=O)C1=NNC(C(=O)c2ccc(C)cc2)C1c1ccc(OC)cc1 (centres undefined) | · | 21.3% | -14.9 | -7.6% | 11.7µM* | 12.8
O=C(NC1CCCCC1)c1cc(-c2ccc(Cl)cc2)on1 | 16.3% | 4.9% | -4.0 | 7.3% | 77.0% | -2.3
CCC(=O)OCC(=O)[C@@]1(OC(=O)CC)[C@H](C)C[C@@H]2[C@@H]3[C@H]([C@@H](O)C[C@@]21C)[C@]1(C)C=CC(=O)C=C1C[C@@H]3Cl | 4.05µM* | · | · | · | 2.56µM* | ·
O=C(NC(=S)Nc1nc2ccc(F)cc2s1)c1ccco1 | ? | 52.0% | 90.2* | 7.1% | 118.5% | 32.4*
COc1ccc(C(=O)N2N=C(c3cccs3)CC2c2ccccc2O)cc1 (centres undefined) | ? | -2.2% | 14.5 | ? | ? | 8.8
CCOC(=O)CSc1nc2c(sc(=S)n2Cc2ccco2)c(=O)n1-c1ccccc1 | ? | -3.7% | -15.4 | ? | ? | -3.3
O=[N+]([O-])c1ncccc1OCc1ccc(Cl)c(Cl)c1 | 17.7% | -2.7% | 57.9* | -16.7% | 26.0% | 38.4*
Cc1cc(C)n(-c2nncc(-c3ccccc3)n2)n1 | 0.0% | -1.6% | 70.7 | -1.0% | ? | 26.0*
COc1ccc(C2CC(c3ccccc3)n3nnnc3N2)cc1 (centres undefined) | -32.9% | -24.0% | -7.1 | 6.0% | · | -1.5
COc1ccc(N2CC(C(=O)Nc3cccnc3)CC2=O)cc1 (centres undefined) | 0.5% | -0.9% | -10.0 | 10.3% | 33.9% | -2.3
Cc1ccc(S(=O)(=O)c2cnc3cc(C)nn3c2N)cc1 | 5.86µM* | 1.6% | -14.6 | 22.8% | 214.8% | 0.2
CCN(CC)C(=O)c1sc(NC(=O)c2ccncc2)c(C(=O)OC)c1C | 22.6% | 4.4% | 12.6 | 0.3% | 0.9% | -4.1
CCOC(=O)c1c(NC(=O)COc2ccccc2)sc2c1CC(C)(C)NC2(C)C | -32.6%[5.75 µM] | 0.8% | -16.7 | ? | ? | -1.7
SMILES | Pf growth 96h | AMA1-RON2 inh | Shiga inhibitor | HCV inhibitor | Pf growth 48h | Cycloheximide cs
Cc1cc(C)c(C(=O)CSc2nnc(-c3ccccc3Br)o2)cc1C | ? | -6.3% | 5.6 | 0.6% | 13.4% | -3.2
Cc1ccc(NC(=O)c2ccccc2-c2ccccc2C(=O)O)cc1 | -14.0% | 4.8%[11.6 µM] | -3.6 | 6.5% | -2.5% | -3.9
CCNC(=O)N1CCC(c2nc3ccccc3s2)CC1 | ? | -8.6% | -0.7 | -24.2% | -1.0%[0.00184 µM] | 3.4
COc1cc(CNC(C)C23CC4CC(CC(C4)C2)C3)cc(OC)c1OC (centres undefined) | ? | -8.2% | -4.8 | -4.0% | 11.7µM* | -3.2
CC1CCN(C(=O)CCCOc2ccc(Cl)cc2)CC1 | 344.6% | -6.4% | 55.1* | -4.9% | 83.1% | 32.7*
O=C1C2CC=CCC2C(=O)N1Cc1nnc(-c2ccc(Cl)cc2)o1 (centres undefined) | 36.2% | -6.5% | 69.9* | 9.6% | 0.0% | 26.0*
CC(C)N(C(=O)Cn1cc(SCC(=O)NCc2ccco2)c2ccccc21)C(C)C | 132.0% | -18.0% | -10.6 | 7.7% | -8.0% | 0.6
COCCN(C(=O)COC(=O)C1(c2ccccc2)CC1)c1c(N)n(CC(C)C)c(=O)[nH]c1=O | 11.8% | 0.0% | · | 4.6%[8.37 µM] | 13.5% | ·
C=CCN1N=C(c2ccc(NC(=O)c3ccccc3)cc2)CSC1=O | 11.6% | -1.9% | 21.6 | -20.8% | 9.9% | 9.3
O=C(Nc1ccc(S(=O)(=O)N2CCCC2)cc1)c1ccc(CN2CCOCC2)cc1 | 23.8% | -1.8% | -8.8 | 6.31µM* | ? | -1.2
COc1cc(-c2c(-c3cc(OC)c(OC)c(OC)c3)noc2C)ccc1F | ? | -1.5% | 2.8 | ? | 5.0% | -1.8
COc1cc(NC(=O)c2c(OC)cccc2OC)ccc1NC(=O)c1cc2ccccc2o1 | 4.1% | 0.0% | · | 25.1µM* | 81.5% | 22.3*
C/C(=N\NC(=S)NCc1ccccc1)c1ccc(Cl)s1 | ? | -0.4% | 9.0 | 11.2µM* | ? | 0.4
Cc1ccn2c(=O)nc(SCC(=O)N3CCCCC3)nc2c1 | ? | 29.2% | · | 0.8%[8.37 µM] | 3.1% | ·
COc1ccccc1NC(=O)Cn1nnc(-c2ccccc2NC(=O)c2cc3ccccc3oc2=O)n1 | 64.2% | 2.0% | 80.1* | 9.9% | 41.6% | 39.3*
Cc1cc(C)n2c(NC3CCCCC3)c(CC(C)C)nc2n1 | · | 28.3% | · | · | · | ·
Cc1cccc(/C=N/NC(=O)NC23CC4CC(CC(C4)C2)C3)n1 | 21.4% | 5.5% | 32.3 | 6.3% | -28.8% | 19.8*
CCOC(=O)N1CCN(c2ccc(S(=O)(=O)N3CCC(C)CC3)cc2[N+](=O)[O-])CC1 | 9.28µM* | -5.5% | · | ? | 10.4µM* | ·
Fc1ccc(N=c2ssnc2Cl)c(F)c1 | 16.7% | -9.7% | 42.8 | 0.1% | ? | 19.0*
